Assay in all cases: NCI-60 one-dose screen, 48 h (100 = growth as untreated, 0 = no growth, -100 = all killed)
Common to all, as to settings: 10 µM unless noted

For assay [1], the system named is T-47D breast.
The subject of assay [2] is BT-549 breast.
The subject of assay [3] is MDA-MB-435 melanoma.
The test system of assay [4] is SW-620 colon.
Assay [5] concerns MCF7 breast.
In assay [6] the test system is HCT-116 colon.
In assay [7] the test system is HCC-2998 colon.
In assay [8] the test system is KM12 colon.

The panel holds about 83,000 compounds, 20% with a hit somewhere; the sample as a whole holds those more often.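 Assay: single dose, 48 h. Readout: percent growth (0 = no net growth; negative = cell death). Active: <10.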 Unmarked numbers belong to inactive results. Active and inactive are the calls of the source.

Turning to `CCCCn1c(-c2ccc(O)cc2)cn2c3c(=O)[nH]c(=O)n(C)c3nc12`, the growth was 64.6% in assay [1]; 76.5% in assay [2]; -13.1% (active) in assay [3]; 36.6% in assay [4]; 41.7% in assay [5]; 45.4% in assay [6]. Also, the figures for the growth in assay [7] and in assay [8] were 72.3% and 59.9%, respectively.

Turning to `O=C1/C(=C\c2ccc(Br)o2)SC(=S)N1CCc1ccc(O)cc1`, the growth in assay [1] was 57.7%; in assay [2] it was 76.4%; in assay [3] it was 71.3%; in assay [4], 102%; in assay [5] it was 33.4%; in assay [6] it was 77.7%. Besides, the results for the growth in assay [7] and in assay [8] were 119% and 19.5%, respectively.

As to `O=C1/C(=C\c2ccco2)SC(=S)N1CCc1ccc(O)cc1`, the growth in assay [1] was 67.6%; in assay [2] it was 87.2%; in assay [3] it was 93.7%; in assay [4] it was 109%; in assay [5] it was 114%; in assay [6], 96.1%. Further, the growth in assay [7] is 116%; in assay [8], 85.5%.

Take `COc1cc(-c2nc(-c3ccccc3)c(-c3ccccc3)[nH]2)cc(OC)c1O`: the growth was 6.06% (active) in assay [1]; 11.5% in assay [2]; -23.2% (active) in assay [3]; -37.2% (active) in assay [4]; -85.8% (active) in assay [5]; -2.7% (active) in assay [6]. Moreover, the values for the growth in assay [7] and in assay [8] were -55.2% (active) and -52.9% (active), respectively.

On to `CC1(C)C(=O)CC[C@]2(C)[C@H]3C(=O)C=C4[C@@H]5C[C@@](C)(C(=O)NCCNCCN)CC[C@]5(C)CC[C@@]4(C)[C@]3(C)CC[C@@H]12`, for which the growth in assay [1] is 82%; in assay [2] it was 91.7%; in assay [3], 101%; in assay [4], 102%; in assay [5], 90.6%; in assay [6] it was 83.2%. Further, the growth in assay [7] was 101%; in assay [8], 98.7%.

Take `CCOC(=O)c1ccc2c(c1)[n+](=O)c(C(=O)C1CCCS1)c(C(F)(F)F)n2[O-]` (stereo not drawn): the growth in assay [1] is -70.5% (active); in assay [2], -93.4% (active); in assay [3], -80.5% (active); in assay [4], -82.4% (active); in assay [5], -68.1% (active); in assay [6] it was -96.2% (active). For the same molecule, the growth is -89% (active) in assay [7] and -90.4% (active) in assay [8].

For `Clc1ccc(Cn2cc(-c3nc4ccc(Br)nc4n3Cc3ccc(Cl)cc3)c3cccnc32)cc1`, the growth was 34.7% in assay [1]; 82.4% in assay [2]; 105% in assay [3]; 103% in assay [4]; 57.7% in assay [5]; 84.1% in assay [6]. Besides, the growth in assay [7] is 96.7%; in assay [8], 95.9%.

`C[C@H]1[C@H]2C3=CC[C@@H]4[C@@]5(C)C/C(=C/c6ccco6)C(=O)C(C)(C)[C@@H]5CC[C@@]4(C)[C@]3(C)CC[C@@]2(C(=O)N2CCOCC2)CC[C@@H]1C`: the growth in assay [1] was 32%; in assay [2], 75.8%; in assay [3], 97.1%; in assay [4], 25.3%; in assay [5], 39.4%; in assay [6], 26.9%. Further, the growth in assay [7] is 90.5%; in assay [8] it was 54.2%.

Take `Cc1ccsc1-c1ccc2c(c1)COC2(CCCN(C)C)c1ccc(F)cc1` (stereo not drawn): the growth is 48.7% in assay [1]; 81.9% in assay [2]; 17.1% in assay [3]; 54.3% in assay [4]; 22.7% in assay [5]; 23.3% in assay [6]. Also, the growth in assay [7] is -48.4% (active); in assay [8], 42.6%.

Turning to `C[Si](C)(C)Cc1ccccc1`, the growth in assay [1] is 113%; in assay [2], 110%; in assay [3], 113%; in assay [4] it was 107%; in assay [5] it was 105%; in assay [6], 107%. Moreover, the growth in assay [7] was 114%; in assay [8] it was 108%.

Regarding `NCCNc1nc(-c2ccccc2)nc2nc(-c3ccccc3)oc12`, the growth is 81.7% in assay [1]; 97.7% in assay [2]; 92.2% in assay [3]; 51% in assay [4]; 81.2% in assay [5]; 54.7% in assay [6]. For the same molecule, the growth is 98.6% in assay [7] and 98.8% in assay [8].

In the case of `COc1ccc(NC(=S)N/N=C/c2ccccc2SSCCC(=O)OC[C@H]2O[C@H](O)[C@H](O)[C@@H](O)[C@@H]2O)cc1`, the growth in assay [1] was 66%; in assay [2], 68.9%; in assay [3], 52.8%; in assay [4], 93.5%; in assay [5] it was 44.7%; in assay [6], 72.9%. Also, the growth in assay [7] was 94.2%; in assay [8], 63.3%.

Take `Cc1ccc(-c2ccc(Nc3ccccc3)nn2)cc1S(N)(=O)=O`: the growth is 84.2% in assay [1]; 80.6% in assay [2]; 8.3% (active) in assay [3]; 51.7% in assay [4]; 78.1% in assay [5]; 79% in assay [6]. In addition, the growth is 59.8% in assay [7] and 39.3% in assay [8].

Regarding `CCc1ccc(-c2ccc(Nc3ccccc3)nn2)cc1S(N)(=O)=O`, the growth in assay [1] was 53.3%; in assay [2], 83.3%; in assay [3], 36.1%; in assay [4], 54.1%; in assay [5], 84.3%; in assay [6], 72.6%. In addition, the growth was 85.4% in assay [7] and 40.6% in assay [8].

As to `CC/C(=N/NC(N)=O)c1ccccc1`, the growth in assay [1] was 110%; in assay [2] it was 102%; in assay [3] it was 110%; in assay [4], 105%; in assay [5] it was 97%; in assay [6], 109%. In addition, the values for the growth in assay [7] and in assay [8] were 103% and 111%, respectively.

`Nc1c(C(=O)Nc2cccc(Br)c2)sc2nc3c(cc12)C(=O)CCC3`: the growth in assay [1] is 30%; in assay [2], 57.8%; in assay [3], -53.3% (active); in assay [4], 25%; in assay [5] it was 22.1%; in assay [6], 33.4%. The figures for the growth in assay [7] and in assay [8] were 38.2% and 18.6%, respectively.

As to `O=C(NO)c1ccc(Cn2c(=O)n(-c3ccccc3)c(=O)c3ccccc32)cc1`, the growth in assay [1] is 14.1%; in assay [2] it was 32.4%; in assay [3] it was -64.2% (active); in assay [4] it was 0.142% (active); in assay [5] it was 33.2%; in assay [6] it was -53.1% (active). The growth in assay [7] was 54.1%; in assay [8], -7.84% (active).

Consider `CC(=O)n1c(/C(C#N)=C/c2ccc(N(C)C)cc2)cc2ccccc21`, for which the growth is 35.8% in assay [1]; 17.7% in assay [2]; 2.22% (active) in assay [3]; 24.6% in assay [4]; 20.1% in assay [5]; 27.7% in assay [6]. In addition, the growth was 50.5% in assay [7] and 31.6% in assay [8].

Regarding `Cn1cccc1/C=C1/SC(=S)N(CCc2ccc(O)cc2)C1=O`, the growth in assay [1] is 42%; in assay [2], 41.4%; in assay [3], -27.9% (active); in assay [4] it was 31.6%; in assay [5] it was 33.8%; in assay [6] it was 21.4%. Also, the growth is 77.4% in assay [7] and 40.5% in assay [8].

Take `Cc1cc(N(CCNc2ccnc3cc(Cl)ccc23)Cc2ccco2)nc(Cl)n1`: the growth in assay [1] was -69.1% (active); in assay [2], -78% (active); in assay [3] it was 30.1%; in assay [4], -35.6% (active); in assay [5] it was -29.7% (active); in assay [6] it was -96.8% (active). The figures for the growth in assay [7] and in assay [8] were 62.2% and 26.5%, respectively.

Turning to `Cn1c2c(Cl)c(Cl)ccc2c2c(C#N)c[nH]c(=O)c21`, the growth is 102% in assay [1]; 120% in assay [2]; 115% in assay [3]; 106% in assay [4]; 96.5% in assay [5]; 92.7% in assay [6]. Besides, the figures for the growth in assay [7] and in assay [8] were 97.2% and 111%, respectively.

Turning to `CC(CNc1nc(Nc2ccc(Cl)c(Cl)c2)nc(C(Cl)(Cl)Cl)n1)N(C)C` (stereo not drawn), the growth in assay [1] is 20.4%; in assay [2], 45.6%; in assay [3], -47.1% (active); in assay [4], -74.8% (active); in assay [5], -64.8% (active); in assay [6], -88.7% (active). The growth in assay [7] is -79.4% (active); in assay [8] it was -88.4% (active).

As for `N#CC1=C(N)Oc2ccc3ccccc3c2C1c1ccccc1Cl` (stereo not drawn), the growth is 38% in assay [1]; 31.7% in assay [2]; -8.55% (active) in assay [3]; 30.6% in assay [4]; 18.1% in assay [5]; 18.3% in assay [6]. Further, the growth in assay [7] was 76%; in assay [8], 36%.

As to `CCCCC[C@H]1CC=C2C(=O)C(Cl)=C[C@@H]2CC=CCCCC(=O)O[C@@H](CCCCC)CC=C2C(=O)C(Cl)=C[C@@H]2CC=CCCCC(=O)O[C@@H](CCCCC)CC=C2C(=O)C(Cl)=C[C@@H]2CC=CCCCC(=O)O1`, the growth in assay [1] is 61% [8 µM]; in assay [2], 67.6% [8 µM]; in assay [3], 25.1% [8 µM]; in assay [4], 16.5% [8 µM]; in assay [5] it was 29.9% [8 µM]; in assay [6] it was 11.4% [8 µM]. For the same molecule, the growth in assay [7] is 99.1% [8 µM]; in assay [8] it was 91.2% [8 µM].

As to `COc1cc(-c2cc3ncccc3c3nc(N)c4cccnc4c23)cc(OC)c1OC`, the growth in assay [1] was 35%; in assay [2] it was 27.6%; in assay [3] it was -33.7% (active); in assay [4], 23.9%; in assay [5] it was 21.7%; in assay [6], 9.87% (active). For the same molecule, the figures for the growth in assay [7] and in assay [8] were 40.2% and 30.8%, respectively.

As to `Cc1cc(N2CCCCC2)nc(N(CCNc2ccnc3cc(Cl)ccc23)Cc2ccco2)n1`, the growth in assay [1] is -29.3% (active); in assay [2], 42.4%; in assay [3] it was 32.8%; in assay [4] it was 21.9%; in assay [5], 10.7%; in assay [6], 2.13% (active). Moreover, the values for the growth in assay [7] and in assay [8] were 92.6% and 31.9%, respectively.

In the case of `CCOC(=O)C1OC1(c1ccccc1)c1ccccc1` (stereo not drawn), the growth is 110% in assay [1]; 110% in assay [2]; 104% in assay [3]; 105% in assay [4]; 105% in assay [5]; 107% in assay [6]. In addition, the growth in assay [7] was 117%; in assay [8], 94.3%.

Turning to `N#CC1c2ccccc2-c2ccccc2N1C(=O)c1ccccc1` (stereo not drawn), the growth in assay [1] is 73.7%; in assay [2], 21.5%; in assay [3] it was -13.6% (active); in assay [4] it was 27.3%; in assay [5], 22.3%; in assay [6] it was 6.83% (active). The growth was -46.1% (active) in assay [7] and 5.94% (active) in assay [8].

Take `COc1ccc(/C=C2\N=C(c3ccccc3)N(c3cc(OC)c(OC)cc3C(=O)N3N=C(C)CC3=O)C2=O)cc1`: the growth in assay [1] was 71.2%; in assay [2], 90.1%; in assay [3], 93.4%; in assay [4] it was 108%; in assay [5], 89.7%; in assay [6], 89.6%. The growth is 113% in assay [7] and 91.1% in assay [8].

As to `COc1ccc(/C=C/C(=O)NCC(C)O)cc1` (stereo not drawn), the growth was 97.2% in assay [1]; 97.6% in assay [2]; 104% in assay [3]; 101% in assay [4]; 94.9% in assay [5]; 91.3% in assay [6]. The growth in assay [7] is 100%; in assay [8], 99.9%.

With `Cc1csc(-c2ccc3c(c2)COC3(CCCN(C)C)c2ccc(F)cc2)c1` (stereo not drawn), the growth is -37.5% (active) in assay [1]; 76.6% in assay [2]; -30.3% (active) in assay [3]; 22.7% in assay [4]; 17.1% in assay [5]; -26.7% (active) in assay [6]. The growth in assay [7] was -50.7% (active); in assay [8] it was 14.4%.

The record behind these values is PubChem BioAssay (NCI).
